Sampled rows, rich in hits. Any-hit rate of the full collection: about 4.7%.
D3 ag: D3 dopamine receptor (human) agonism; D3R DiscoveRx beta-arrestin cells, luminescence, 90 min; max activation, %; hit rate 0.58% among 410,000; in the data active = max activation above about 30%
Target sequence (P35462 whole entry, looked up): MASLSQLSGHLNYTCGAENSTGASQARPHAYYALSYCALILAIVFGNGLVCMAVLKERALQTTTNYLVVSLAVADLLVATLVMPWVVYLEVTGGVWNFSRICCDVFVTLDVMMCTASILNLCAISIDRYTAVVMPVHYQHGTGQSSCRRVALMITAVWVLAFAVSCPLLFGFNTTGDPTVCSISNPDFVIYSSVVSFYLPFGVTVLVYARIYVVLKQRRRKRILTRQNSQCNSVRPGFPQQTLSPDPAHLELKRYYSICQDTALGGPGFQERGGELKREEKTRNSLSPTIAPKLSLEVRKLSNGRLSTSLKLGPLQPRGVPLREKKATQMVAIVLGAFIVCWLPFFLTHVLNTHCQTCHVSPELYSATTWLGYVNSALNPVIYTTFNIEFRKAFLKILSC
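Agonist mode: compounds and dopamine controls were applied to plated cells for 90 min at 37 degrees C after an overnight attachment at 1500 cells/well. Luminescent read-out followed 30 - 60 minutes at room temperature with DiscoveRx detection reagent.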
ATXN viability: cell viability loss in ATXN counter-screen; S2 cells (HEK-293 line with an ATXN2-luciferase reporter) viability, CellTiter-Fluor protease fluorescence, 24 h; Potency, µM (series often up to 56.7 µM), usual class: cytotoxic; hit rate 0.49% among 400,000; note: nearly all actives have a fitted effect of over 40% in size
TGFb inhibitor: inhibitors of TGF-b signaling; hit rate 1.2% among 410,000; Potency, µM (highest dose often 46.1 µM), most hits filed as inhibitors; AID 588855; HepG2 CAGA-GFP TGF-b/SMAD3 reporter, GFP fluorescence, 18 h; TGF-beta stimulated, 500 pg/mL final; note: nearly all actives have a fitted effect of over 65% in size
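Inhibition was scored as loss of TGF-beta-induced (500 pg/mL final, 18 hours, 37 degrees C) GFP in HEPG2 cells carrying a CAGA-GFP reporter, in DMEM with 1% FBS. Well GFP was summed per cell; Activity was normalised to unstimulated and stimulated DMSO wells, then concentration-response fitting.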
ATXN2 expr inh: inhibitors of ATXN2 expression | AID 1745845 | HEK-293 ATXN2-luciferase reporter, luminescence, 24 h | hit rate 0.72% among 360,000 | Potency, µM (highest dose often 57 µM), most hits filed as inhibitors; note: nearly all actives have a fitted effect of over 55% in size
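qHTS (up to 57 uM final) was run with 24 h compound exposure of reporter cells at 37 °C. Each well was multiplexed: SteadyGlo luminescence measured ATXN2-luciferase expression after a fluorogenic Gly-Phe-AFC viability readout (25 uM final).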
D3 antag: blocks the human D3 dopamine receptor; max response, negative = inhibition, %; AID 652054; P35462; D3R cells, DiscoveRx beta-arrestin luminescence, antagonist mode; hits give low values; hit rate 2.5% among 360,000; in the data active = max response below about -50%; inconclusive = no clear call, values can overlap the other calls
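Cells plated overnight at 1500 cells/well, then exposed to library compounds with dopamine controls for 90 minutes at 37 degrees C. DiscoveRx reagent added for 30–60 minutes at room temperature; luminescence read, quantitative HTS format.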
HepG2 tox: HepG2 cytotoxicity, counter-screen for TGF-b inhibitors | HepG2 CAGA-GFP viability, ATP luminescence, 18 h | AID 588856 | Potency, µM (doses to about 46.1 µM), actives largely listed as cytotoxic | hit rate 0.76% among 410,000
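CellTiter-Glo luminescence gave cytotoxicity after 18 hours at 37 degrees C. The cells were HepG2 CAGA-GFP in 1% FBS DMEM, stimulated with 500 pg/mL TGF-beta after compound addition. %Activity was normalised to no-cell wells (complete cell-killing) and DMSO (no toxicity), and curves were fitted and classified.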
A number is an active result; n = inactive; u = inconclusive; x = no result shown; ! = not active in a repeat; [ ] = another dose, or the depositor's remark. Unless noted, calls come from the whole dose curve; as a rule, active = well fitted curve in the direction sought with a large enough effect; inconclusive = small, poorly fitted or top-dose-only effect, or another doubt; inactive = no such curve, though single readings can be large; an effect the other way counts as inactive or inconclusive.

SMILES	D3 ag	ATXN viability	TGFb inhibitor	ATXN2 expr inh	D3 antag	HepG2 tox
COc1cc(OC)cc(C2=Cc3ccccc3C(CC(C)=O)N2c2ccc(C#CC3(N)CCCCC3)cc2)c1 (stereo unspecified)	n	28µM	x	u	n	x
COc1cc(Cl)c(NC(=O)CN(C)S(=O)(=O)c2ccc3[nH]c4c(c3c2)CCCC4)c(OC)c1	n	n	u	n	x	n
CC(C)C[C@H]1CN([C@@H](Cc2ccc(O)cc2)CN2CCC[C@@H]2CN2C(=S)NC[C@@H]2Cc2ccccc2)C(=S)N1CC1CCCCC1	n	u	11.2µM	n	u	n
CC1CCCN(CCCNC(=O)c2cc3c(s2)-c2ccccc2OC3)C1 (stereo unspecified)	n	u	u	n	u	n
CC(C)(C=O)C1=CC(=O)c2ccccc2C1=O	n	x	u	16µM	-111	n
COc1ccccc1C(=O)N[C@@H]1c2ccccc2C2(CCN(C(=O)c3ccnn3C)CC2)[C@H]1OC	x	n	x	x	x	x
COc1cc(OC)c(NC(=O)CSCc2nc(-c3ccc(OC)c(OC)c3)no2)cc1Cl	n	x	n	x	x	n
CN1CCc2cc(O)c(O)cc2C(c2ccccc2)C1 (stereo unspecified)	107.9	n	n	n	n	n
Cc1cccc(C(=O)N2CCC(=O)N(C(COCc3cccc(C(F)(F)F)c3)Cc3ccccc3)CC2)c1 (stereo unspecified)	n	31.6µM	u	n	n	n
O=P(O)(O)OCC(O)CO (stereo unspecified)	n	n	x	n	x	x
Cc1cc(C)nc(Nc2nc(C(N)c3ccccc3)cs2)n1 (stereo unspecified)	n	n	n	n	n	n
O=C(Nc1nc(-c2cccs2)cs1)C1CC(=O)N(c2ccc3c(c2)OCCO3)C1 (stereo unspecified)	x	x	u	x	x	n
Cc1cccc(N2CCN(CC(O)COc3ccccc3Cl)CC2)c1 (stereo unspecified)	n	n	n	x	-75.5	n
CCCOc1cc(C)c(S(=O)(=O)NC2CC(C)(C)NC(C)(C)C2)cc1C	n	n	u	n	n	11µM
COC(=O)c1cccc(NS(=O)(=O)c2cccs2)c1C	n	n	n	n	n	n
Cc1cc(C(=O)Nc2ccccc2-c2nc(CNC(=O)c3ccc(F)cc3F)c(C)o2)c(C)o1	x	n	x	x	x	x
CC1(C)CC(=O)C2=C(C1)NC(Nc1nc3ccccc3o1)=NC2c1ccccc1Cl (stereo unspecified)	x	x	n	x	x	n
COc1ccc(OC)c2nc3c(C(=O)NCCN(C)C)cccc3nc12	n	u	u	u	n	n
Cc1cccc(C)c1NC(=O)COC(=O)c1c2c(nc3ccccc13)/C(=C\c1ccc3c(c1)OCO3)CCC2	n	x	n	n	-58	n
S=C(NCCc1ccccc1)N1CCN(Cc2ccc(Cl)c(Cl)c2)CC1	n	n	n	n	u	n
Cc1cccc(CN2CCN(C(c3ccccc3)c3ccc(Cl)cc3)CC2)c1 (stereo unspecified)	n	n	n	n	-107	n
CC1Oc2cc3oc4c(O)c5c(cc4c(=O)c3c(O)c2C1(C)C)C=CC(C)(C)O5 (stereo unspecified)	44.4	u	u	n	n	n
CCOc1ccccc1C1C(C(=O)N2CCCCC2)=C(C)Nc2nc3ccccc3n21 (stereo unspecified)	n	n	n	n	x	n
CCOC(=O)c1ccc(N2C(=O)c3[nH]nc(-c4ccc(OCC)cc4)c3C2c2cccs2)cc1 (stereo unspecified)	n	u	u	u	x	n
COc1cccc(-c2onc3ccc(C4(C)OCCO4)cc23)c1	32	n	n	n	n	n
SMILES	D3 ag	ATXN viability	TGFb inhibitor	ATXN2 expr inh	D3 antag	HepG2 tox
COc1cc(NC(=O)Nc2c[nH]c(=O)[nH]c2=O)cc(OC)c1OC	n	u	n	n	x	n
O=C(C1CCC1)N1CCCc2cc(S(=O)(=O)Nc3ccc(F)cc3)ccc21	n	n	n	n	x	n
CN(C)CCNC(=O)c1sc2nc(-c3ccccc3)cc(C(F)(F)F)c2c1N	n	n	u	u	n	11.2µM
CC(=NNC(=S)N1CC2CCC(CC2)C1)c1ccncn1	n	u	u	0.32µM	n	n
Cc1cc(NC(=O)c2c(F)cccc2F)n(-c2nc3ccccc3[nH]2)n1	37	n	u	n	-96	n
Cc1ncc2c(c1CNC(=O)c1cncs1)CCN(C(=O)c1ccc(-c3ccccc3)cc1)C2	x	n	x	x	x	x
COc1ccc(C(CNC(=O)COc2cc(C)cc(C)c2)N2CCCCC2)cc1 (stereo unspecified)	n	u	n	n	x	n
Cc1cccc(C)c1OCC(=O)N[C@@H](Cc1ccccc1)[C@@H](O)C[C@H](Cc1ccccc1)NC(=O)[C@H](C(C)C)N1CCCNC1=O	n	31.6µM	12.6µM	u	x	n
Cc1ccc(S(=O)(=O)N/N=C/c2c(F)cccc2Cl)cc1	n	n	n	n	-87.3	n
CCc1nc2ccc(C(=O)NCCc3ccccn3)cn2c1N(C)Cc1ccc(N(C)C)cc1	n	n	u	n	n	13µM
COc1ccc(CC(=O)Nc2ccc(OC(C)=O)cc2C(=O)O)cc1	n	n	n	x	n	1.1µM
COc1cc(NC(=O)CN2CCN(c3ccccc3F)CC2)c(C)cc1[N+](=O)[O-]	n	n	n	n	n	n
C=C[C@@H]1c2cc(C)ccc2N(S(=O)(=O)c2ccc(C)cc2)[C@H](c2ccc(C(=O)OC)cc2)C1(C#N)C#N	x	x	n	x	x	n
COc1cccc(-n2c(SC)nnc2C2CCN(Cc3cccc(OC)c3O)CC2)c1	x	n	x	x	x	x
C=CCNC(=O)c1onc(CCl)c1C(=O)OC	65.2	u	n	n	n	n
COc1ccc(CC2(CO)CCN(Cc3ccc4nsnc4c3)CC2)cc1	n	n	n	n	-73.0	n
Cn1cc(CN2CCc3sccc3C2)c(-c2ccccc2F)n1	n	u	n	x	-91	n
Clc1ccc(CNCCCSc2ncccn2)cc1	n	n	n	n	-78	n
Cc1cc(F)ccc1NC(=O)C1CCN(C(=O)c2cnn(-c3ccccc3)c2-n2cccc2)CC1	n	n	u	n	x	n
O=C1N[C@@H](Cc2ccccc2)COC(=O)[C@@H](Cc2ccc(F)cc2)CC/C=C/C[C@H]1CC(=O)N(CCO)Cc1ccccc1	n	22.4µM	u	u	n	n
CN1CCC(NCCC(c2ccc(F)cc2)c2ccc(Cl)cc2)CC1 (stereo unspecified)	n	x	u	25.1µM	n	15.8µM
Cc1ccccc1CC1(CO)CCCN(Cc2nc(-c3cccs3)oc2C)C1 (stereo unspecified)	n	u	u	x	-104	n
CCCCC(C)(C)[C@H](O)C=C[C@H]1[C@H](O)CC(=O)[C@H]1CC=CCCCC(=O)O	x	x	x	n	x	x
CCN1CCN(C(=O)C2CCN(C(=O)c3cc4sccc4n3CC)CC2)CC1	n	n	n	n	n	n
CCC1C/C(=C\c2cccnc2)C(=O)/C(=C/c2cccnc2)C1 (stereo unspecified)	n	x	3.98µM	14.1µM	u	10µM
CCOc1ccc2nc(NC3=NC(C)(C)C=C(C)N3)nc(C)c2c1	n	u	u	u	n	n
